# Inconclusive results are not listed. Where a call stands in place of a potency, no number is given. Active and inactive are the calls of the source. The call rests on the fitted dose curve; in most records, active means well fitted activation curve with a large enough effect; inconclusive means small, poorly fitted or top-dose-only effect; inactive means no such curve, though single readings can be large or run the other way.
# Experiment: qHTS assay for re-activators of p53 using a Luc reporter: Hit Validation with no p53 Expressed
# Conditions: p53-null cells, luciferase reporter counter-screen; series mostly up to 46.1 µM
# Procedure, shortened: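 Without p53 expression, cells (1000/well, Opti-MEM + 10% FBS) were exposed 24 h at 37 deg C to compounds in a 1:5 series from 10 mM stock (top 46.1 µM in well). Luminescent signal read 10 min after Amplite addition; actives flag unspecific activation.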
# Potency means the concentration at half of the fitted maximal effect.
row,SMILES,Potency
1,COc1ccccc1-c1nc(-c2ccc(Br)o2)no1,820 nM (active)
2,O=C(NCCC1=CCCCC1)c1ccc(F)c(S(=O)(=O)N2CCOCC2)c1,inactive
3,N#Cc1nc(COc2ccccc2)oc1N1CCOCC1,inactive
4,O=C(NC1CCCCC1)c1ccc(-c2ccccc2F)o1,inactive
5,Cc1c(C(=O)N(C)c2ccccc2Cl)cnn1-c1ccccc1,inactive
6,CCCCn1c(SCC(=O)N2CCCC2=O)nc2cc(S(N)(=O)=O)ccc21,inactive
7,N#Cc1ccccc1NC(=O)c1cccc(COc2ccc(Cl)cc2Cl)c1,116 nM (active)
8,Cc1cc(C(F)(F)F)c(C#N)c(SCC(=O)Nc2nc3ccccc3s2)n1,116 nM (active)
9,Cc1ccc(OCCCNCCO)c(Br)c1,inactive
10,COc1ccc(CCC(=O)Nc2ccc(-c3noc(-c4ccc(OC)c(OC)c4)n3)cc2)cc1,inactive
11,Cc1ccc(/C=C2\SC(=S)N(CCCC(=O)Nc3nccs3)C2=O)cc1,inactive
12,C=CCNC(=S)N/N=C(\C)c1ccccn1,inactive
13,COc1cccc(-c2cn3nc4c(nc3n2)CCCC4)c1,inactive
14,O=C(Nc1nnc(-c2ccccc2F)s1)C1CCN(S(=O)(=O)c2ccc(Cl)cc2)CC1,inactive
15,Cc1cccc(C(=O)OCC(=O)N2CCCCCC2)c1O,inactive
16,C/C(=N\NC(=O)c1cccc(Br)c1)c1ccccn1,inactive
17,C=CCn1c(SC(F)F)nc2scc(-c3ccco3)c2c1=O,inactive
18,Brc1c(CSc2nc3ccccc3s2)nc2ncccn12,inactive
19,O=C(Cc1ccccc1)Nc1ccc(NC(=O)c2cccnc2)cc1,inactive

row,SMILES,Potency
1,Cc1cc(C(=O)COC(=O)c2ccc(O)cc2)c(C)n1CC(F)(F)F,20600 nM (active)
2,Cc1ccc(CSc2nc3ccncc3[nH]2)cc1,inactive
3,CCOC(=O)c1[nH]c(C)c(C(=O)NCCC2=CCCCC2)c1C,inactive
4,O=C(NNC(=O)c1cc(-c2ccccc2)nn1-c1ccccc1)c1ccccc1,inactive
5,CC(=O)N/C(=C/c1ccc2c(c1)OCO2)C(=O)Nc1ccccc1,inactive
6,COc1ccc(-c2csc(NCc3ccco3)n2)cc1C,inactive
7,Nc1nonc1-n1nnc(C(=O)N/N=C/c2ccc(Br)cc2)c1CSC1=NCCS1,inactive
8,Cc1ccc(Nc2nc(N)nc(CSc3nccn3C)n2)cc1,inactive
9,COc1ccc(/C=N/Nc2nncc3ccccc23)cc1,inactive
10,CC(=O)c1cccc(NC(=O)c2sc(Cl)nc2C)c1,inactive
11,COc1ccccc1C(=O)NC(=S)NNC(=O)c1sc2ccccc2c1Cl,inactive
12,NC(=O)c1ccc(-n2c(CCC(=O)O)ccc2-c2cccs2)cc1,inactive
13,CCN(CC)c1ccc(NC(=O)CN2CCN(CC(=O)Nc3ccccc3F)CC2)cc1,inactive
14,N#CC(c1ccccc1)C1CCN(Cc2ccccc2)CC1 (stereo not drawn),inactive
15,CN(C)CCCn1c(SCC(=O)Nc2nccs2)nnc1-c1ccncc1,inactive
16,O=c1[nH]c2ccc(N/C(=N/S(=O)(=O)c3ccccc3)c3ccccc3)cc2[nH]1,inactive
17,NC(=O)c1cc(Cl)ccc1OCC(=O)Nc1ccc2c(c1)OCO2,inactive
18,CC(C)OC(=O)CCCCCN1C(=O)CSC1=S,inactive
19,O=C(COc1ccccc1Cl)Nc1ccc(Cl)cn1,inactive
